Inconclusive results are not listed. A call without a number means that no potency is given here. A number with no mark means an inactive call. Activity calls are given as the source filed them. Calls come from the whole dose curve; as a rule, active = well fitted activation curve with a large enough effect in the repeat runs; inconclusive = weak or mixed curves; inactive = no such curve, though single readings can be large or run the other way.

Consider 19 molecules from PubChem BioAssay (Tox21).

Sequence of Nuclear receptor subfamily 1 group I member 2 (Rattus norvegicus) (Q9R1A7 whole entry, looked up): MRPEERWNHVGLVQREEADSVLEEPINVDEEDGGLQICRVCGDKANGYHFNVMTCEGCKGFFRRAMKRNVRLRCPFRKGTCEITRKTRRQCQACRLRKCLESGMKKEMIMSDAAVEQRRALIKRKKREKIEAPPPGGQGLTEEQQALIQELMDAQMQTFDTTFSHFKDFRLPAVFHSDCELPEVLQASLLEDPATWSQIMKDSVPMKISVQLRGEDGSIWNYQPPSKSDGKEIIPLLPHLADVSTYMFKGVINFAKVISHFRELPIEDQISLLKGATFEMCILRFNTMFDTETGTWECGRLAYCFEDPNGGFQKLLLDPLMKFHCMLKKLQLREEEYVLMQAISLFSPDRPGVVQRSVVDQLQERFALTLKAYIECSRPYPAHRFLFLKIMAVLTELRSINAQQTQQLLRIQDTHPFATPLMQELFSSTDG

In the first assay the target is Nuclear receptor subfamily 1 group I member 2 (Homo sapiens) (UniProt O75469). The assay can be described thus: Human pregnane X receptor (PXR) small molecule agonists, qHTS assay (AID 1346982). Note: nearly all actives have a fitted effect of over 35% in size. As to conditions: PXR-Luc HepG2, CYP3A4 luciferase reporter, 24 h; series mostly up to 92.4 µM. The essentials: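 Stable HepG2 line reporting PXR-mediated CYP3A4 expression via luciferase. Treatment: 24 hr with compounds in DMSO at 37 C. Detection: ONE-Glo luminescence.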
Sequence of Nuclear receptor subfamily 1 group I member 2 (Homo sapiens) (O75469 whole entry, looked up): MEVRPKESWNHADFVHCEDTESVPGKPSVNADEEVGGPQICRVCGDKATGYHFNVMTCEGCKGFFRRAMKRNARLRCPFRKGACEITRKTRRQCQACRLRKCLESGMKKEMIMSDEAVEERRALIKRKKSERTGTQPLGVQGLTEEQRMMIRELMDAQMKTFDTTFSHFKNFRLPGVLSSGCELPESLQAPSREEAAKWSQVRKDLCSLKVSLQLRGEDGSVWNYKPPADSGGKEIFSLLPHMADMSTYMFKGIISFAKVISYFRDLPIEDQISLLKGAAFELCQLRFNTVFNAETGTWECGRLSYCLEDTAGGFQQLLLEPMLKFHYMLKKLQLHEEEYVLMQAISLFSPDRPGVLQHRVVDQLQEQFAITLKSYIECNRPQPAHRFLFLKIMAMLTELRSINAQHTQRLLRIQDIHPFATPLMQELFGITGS
With `c1ccc2cnncc2c1`, the Potency result was “inactive”.

With `CC1=CC(=O)CCC1`, the Potency result was “inactive”.

Take `CN(C)N=Nc1ccccc1`: the Potency result was “inactive”.

With `NC(=S)Nc1cccc2ccccc12`, the activation was -0.9% [at 8.39 µM].

`CC(C)c1cccc(O)c1`: the Potency result was “inactive”.

For the molecule `NC(N)=NS(=O)(=O)c1ccc(N)cc1`, the Potency result was “inactive”.

For `CCCCCCCCN(C)CCCCCCCC`, the Potency result is “inactive”.

`CC1(C)SC(C)(C)SC(C)(C)S1`: the Potency result was “inactive”.

Consider `NCCN1CCNC1=O`, for which the Potency entry was “inactive”.

On to `CCCCCCCCCCC1CO1` (stereo not drawn), for which the Potency result was “inactive”.

For a further assay, the target named is Nuclear receptor subfamily 1 group I member 2 (Rattus norvegicus) (UniProt Q9R1A7). The assay can be described thus: Rat pregnane X receptor (rPXR) activation by small molecules, qHTS assay (AID 1346983). Note: nearly all actives have a fitted effect of over 20% in size. Note: potency is the fitted concentration of half-maximal effect. The conditions noted are these: rPXR luciferase reporter cells, One-Glo luminescence, 24 h; max activation: stronger effect = higher value. Put shortly:
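Luminescent readout (One-Glo luciferase, 30 min room temperature) followed 24 hr compound treatment at 37 C of rPXR cells plated 2,000 per well and preincubated 5hr; qHTS format with compounds delivered in DMSO.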
For the molecule `C=CCSCC1Nc2cc(Cl)c(S(N)(=O)=O)cc2S(=O)(=O)N1` (stereo not drawn), the max activation is 0.305%.

With `CCN(CC)S(=O)(=O)c1ccc(C(=O)O)cc1`, the max activation is -1.28%.

Take `NCC[C@H](O)C(=O)N[C@@H]1C[C@H](N)[C@@H](O[C@H]2O[C@H](CN)[C@@H](O)[C@H](O)[C@H]2O)[C@H](O)[C@H]1O[C@H]1O[C@H](CO)[C@@H](O)[C@H](N)[C@H]1O`: the max activation is -10.2%.

As for `NC(=O)c1ncn([C@@H]2O[C@H](CO)[C@@H](O)[C@H]2O)c1N`, the max activation is 0.984%.

For `CO`, the max activation was -1.84%.

With `NC(=O)CCCCC1CCSS1` (stereo not drawn), the max activation is -4.58%.

As for `CC(C)c1ccc2oc3nc(N)c(C(=O)O)cc3c(=O)c2c1`, the Potency is 4.47 µM (active).

For the molecule `O=C(O)c1ccc[n+]([O-])c1`, the max activation is -2.52%.

With `NS(=O)(=O)c1cc2c(cc1Cl)NC(CSCc1ccccc1)=NS2(=O)=O`, the max activation is -1.07%.

Turning to `NC(N)=NS(=O)(=O)c1ccc(N)cc1`, the max activation is -6.55%.

The target of another assay is Nuclear receptor subfamily 1 group I member 2 (Homo sapiens) (UniProt O75469). The assay can be described thus: CYP3A4 induction through human pregnane X receptor (PXR) by small molecules, qHTS assay (AID 1346984). Note: nearly all actives have a fitted effect of over 40% in size. As to conditions: DPX-2 HepG2 PXR, CYP3A4-luciferin luminescence, 24 h; series mostly up to 46.1 µM. The essentials: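 After 24 h at 37C with compound, DPX-2 cells (HepG2, co-transfected PXR response element and CYP3A4 promoter-luciferase) got 3uM final P450-Glo Luciferin-IPA for 3 h; One-Glo luminescence followed.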
For `CCN(CC)S(=O)(=O)c1ccc(C(=O)O)cc1`, the Potency result was “inactive”.

With `NCC[C@H](O)C(=O)N[C@@H]1C[C@H](N)[C@@H](O[C@H]2O[C@H](CN)[C@@H](O)[C@H](O)[C@H]2O)[C@H](O)[C@H]1O[C@H]1O[C@H](CO)[C@@H](O)[C@H](N)[C@H]1O`, the Potency entry is “inactive”.

Take `NC(=O)c1ncn([C@@H]2O[C@H](CO)[C@@H](O)[C@H]2O)c1N`: the Potency result is “inactive”.

As to `NC(=O)CCCCC1CCSS1` (stereo not drawn), the Potency result is “inactive”.

Take `CC(C)c1ccc2oc3nc(N)c(C(=O)O)cc3c(=O)c2c1`: the Potency entry is “inactive”.

For `O=C(O)c1ccc[n+]([O-])c1`, the Potency entry was “inactive”.

In the case of `NS(=O)(=O)c1cc2c(cc1Cl)NC(CSCc1ccccc1)=NS2(=O)=O`, the Potency result was “inactive”.

Take `NC(N)=NS(=O)(=O)c1ccc(N)cc1`: the Potency result is “inactive”.
